# According to article PMC7862700, “An all-to-all approach to the identification of sequence-specific readers for epigenetic DNA modifications on cytosine”:
# How the values were obtained:
# Test in all cases: DAPPL (digital affinity profiling via proximity ligation, sequencing); 10 mM Tris-HCl pH 7.5, 50 mM NaCl, 1 mM DTT, 4% glycerol, room temperature, 30 min; GST-TFs on glutathione beads, 16-mer random dsDNA library, 0.1% formaldehyde crosslink after washing; high values mean tight binding
# FLI1 = biological target: T1, FLI1 (Homo sapiens, UniProt Q01543 1-452); settings: protein: recombinant; tags: N-terminal GST; dsDNA, one strand shown
# T1 sequence: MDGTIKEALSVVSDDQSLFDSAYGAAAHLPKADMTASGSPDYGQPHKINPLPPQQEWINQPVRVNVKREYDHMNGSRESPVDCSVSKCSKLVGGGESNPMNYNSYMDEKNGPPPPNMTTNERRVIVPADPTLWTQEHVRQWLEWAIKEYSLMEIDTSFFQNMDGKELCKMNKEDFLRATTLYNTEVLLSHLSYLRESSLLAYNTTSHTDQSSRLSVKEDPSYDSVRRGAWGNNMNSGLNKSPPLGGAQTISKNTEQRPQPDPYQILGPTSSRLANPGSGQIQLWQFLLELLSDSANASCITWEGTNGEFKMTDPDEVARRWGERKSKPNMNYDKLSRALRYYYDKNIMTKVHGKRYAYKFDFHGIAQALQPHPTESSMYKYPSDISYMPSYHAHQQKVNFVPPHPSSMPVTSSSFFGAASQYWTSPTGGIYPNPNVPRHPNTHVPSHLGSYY
# How it was run: (§1)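 Human transcription factors were made in yeast as GST fusions, captured on glutathione beads and barcoded with DNA. With a tag-only sample included, the pool was incubated with 200 nmole of a random double-stranded 16-mer DNA library in Tris/NaCl/DTT/glycerol buffer at room temperature for 30 min, then crosslinked with 0.1% formaldehyde after washing, ligated by proximity, amplified and sequenced. For binding signal, each hexamer's read frequency for a factor is divided by its frequency for the tag-only sample.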
# ELK1 = biological target: T2, ELK1 (Homo sapiens, UniProt P19419 1-428); settings: protein: recombinant; tags: N-terminal GST; dsDNA, one strand shown
# T2 sequence: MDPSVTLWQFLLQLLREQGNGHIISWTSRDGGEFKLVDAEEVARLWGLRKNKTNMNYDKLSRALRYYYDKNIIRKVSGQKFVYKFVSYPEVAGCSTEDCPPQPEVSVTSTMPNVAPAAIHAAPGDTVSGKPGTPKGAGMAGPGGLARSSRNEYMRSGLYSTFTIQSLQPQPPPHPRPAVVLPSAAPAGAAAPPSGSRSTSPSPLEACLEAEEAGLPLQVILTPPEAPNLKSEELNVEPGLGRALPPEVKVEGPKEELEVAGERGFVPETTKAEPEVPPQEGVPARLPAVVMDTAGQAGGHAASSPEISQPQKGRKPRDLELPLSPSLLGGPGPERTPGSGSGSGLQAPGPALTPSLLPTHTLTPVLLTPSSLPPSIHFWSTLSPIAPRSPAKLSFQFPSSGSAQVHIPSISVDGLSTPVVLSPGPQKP
# How it was run: as §1
# GABPA = biological target: T3, GABPA (Homo sapiens, UniProt Q06546 1-454); settings: protein: recombinant; tags: N-terminal GST; dsDNA, one strand shown
# T3 sequence: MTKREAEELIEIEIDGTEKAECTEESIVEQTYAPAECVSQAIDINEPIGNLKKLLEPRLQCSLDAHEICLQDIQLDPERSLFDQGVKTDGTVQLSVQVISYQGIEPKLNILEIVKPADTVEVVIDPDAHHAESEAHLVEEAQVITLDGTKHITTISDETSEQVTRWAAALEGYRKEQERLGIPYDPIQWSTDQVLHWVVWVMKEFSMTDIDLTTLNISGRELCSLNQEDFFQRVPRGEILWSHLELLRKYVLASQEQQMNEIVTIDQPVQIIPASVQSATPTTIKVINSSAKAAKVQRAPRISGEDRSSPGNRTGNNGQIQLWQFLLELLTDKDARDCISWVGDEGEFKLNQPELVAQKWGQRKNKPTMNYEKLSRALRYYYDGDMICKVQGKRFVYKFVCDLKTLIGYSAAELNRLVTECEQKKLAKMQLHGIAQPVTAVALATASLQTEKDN
# How it was run: as §1
# ELF1 = ELF1 (Homo sapiens, UniProt P32519 1-619); settings: protein: recombinant; tags: N-terminal GST; dsDNA, one strand shown
# How it was run: as §1
# EHF = biological target: T4, EHF (Homo sapiens, UniProt Q9NZC4 1-300); settings: protein: recombinant; tags: N-terminal GST; dsDNA, one strand shown
# T4 sequence: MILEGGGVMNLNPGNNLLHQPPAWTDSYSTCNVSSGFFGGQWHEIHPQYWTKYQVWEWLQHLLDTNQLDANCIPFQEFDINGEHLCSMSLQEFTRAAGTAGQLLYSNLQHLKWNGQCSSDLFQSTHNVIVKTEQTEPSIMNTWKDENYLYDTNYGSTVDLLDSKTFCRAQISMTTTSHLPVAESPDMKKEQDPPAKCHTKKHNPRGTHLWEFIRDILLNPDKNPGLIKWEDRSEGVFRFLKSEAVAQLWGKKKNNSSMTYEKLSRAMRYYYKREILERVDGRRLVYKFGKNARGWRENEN
# How it was run: as §1
# SPIB = SPIB (Homo sapiens, UniProt Q01892 1-262); settings: protein: recombinant; tags: N-terminal GST; dsDNA, one strand shown
# How it was run: as §1
# ELK3 = biological target: T5, ELK3 (Homo sapiens, UniProt P41970 1-407); settings: protein: recombinant; tags: N-terminal GST; dsDNA, one strand shown
# T5 sequence: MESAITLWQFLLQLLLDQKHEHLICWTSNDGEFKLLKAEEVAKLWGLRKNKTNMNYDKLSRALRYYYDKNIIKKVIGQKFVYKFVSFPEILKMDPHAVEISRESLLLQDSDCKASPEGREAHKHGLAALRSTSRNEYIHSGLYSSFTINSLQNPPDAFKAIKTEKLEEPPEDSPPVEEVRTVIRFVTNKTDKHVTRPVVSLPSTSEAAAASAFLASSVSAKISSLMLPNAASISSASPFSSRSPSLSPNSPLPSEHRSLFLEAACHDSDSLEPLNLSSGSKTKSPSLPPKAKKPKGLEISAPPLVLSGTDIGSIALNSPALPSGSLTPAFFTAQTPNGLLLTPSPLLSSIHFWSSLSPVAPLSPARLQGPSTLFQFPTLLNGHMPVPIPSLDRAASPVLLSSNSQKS
# How it was run: as §1
# HSF1 = HSF1 (Homo sapiens, UniProt Q00613 1-529); settings: protein: recombinant; tags: N-terminal GST; chain copies: 3; dsDNA, one strand shown
# How it was run: as §1
# ELF4 = ELF4 (Homo sapiens, UniProt Q99607 1-663); settings: protein: recombinant; tags: N-terminal GST; dsDNA, one strand shown
# How it was run: as §1
# ELK4 = biological target: T6, ELK4 (Homo sapiens, UniProt P28324-2 1-405); settings: protein: recombinant; tags: N-terminal GST; dsDNA, one strand shown
# T6 sequence: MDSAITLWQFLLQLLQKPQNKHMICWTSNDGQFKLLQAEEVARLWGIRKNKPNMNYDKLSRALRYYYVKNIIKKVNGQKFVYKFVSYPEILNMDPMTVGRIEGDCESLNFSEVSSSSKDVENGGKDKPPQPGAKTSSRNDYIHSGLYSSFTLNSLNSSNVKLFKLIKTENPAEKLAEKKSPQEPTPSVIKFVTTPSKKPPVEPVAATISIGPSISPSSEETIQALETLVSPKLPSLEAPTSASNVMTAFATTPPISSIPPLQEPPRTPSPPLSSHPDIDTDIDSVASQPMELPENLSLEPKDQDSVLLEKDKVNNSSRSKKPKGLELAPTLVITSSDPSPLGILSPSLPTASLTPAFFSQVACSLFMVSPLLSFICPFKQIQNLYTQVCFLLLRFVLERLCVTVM
# How it was run: as §1
# ELF3 = biological target: T7, ELF3 (Homo sapiens, UniProt P78545 1-371); settings: protein: recombinant; tags: N-terminal GST; dsDNA, one strand shown
# T7 sequence: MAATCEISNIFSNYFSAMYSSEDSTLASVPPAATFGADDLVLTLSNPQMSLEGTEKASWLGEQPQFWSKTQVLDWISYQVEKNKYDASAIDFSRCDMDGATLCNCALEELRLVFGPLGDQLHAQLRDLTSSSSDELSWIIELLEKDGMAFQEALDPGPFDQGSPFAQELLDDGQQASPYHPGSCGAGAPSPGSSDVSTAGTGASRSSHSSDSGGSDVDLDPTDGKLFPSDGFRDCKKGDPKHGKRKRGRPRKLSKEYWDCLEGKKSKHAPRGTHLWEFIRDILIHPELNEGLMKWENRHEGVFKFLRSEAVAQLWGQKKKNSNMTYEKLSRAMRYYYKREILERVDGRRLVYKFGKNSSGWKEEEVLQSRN
# How it was run: as §1
# ETV1 = ETV1 (Homo sapiens, UniProt P50549 1-477); settings: protein: recombinant; tags: N-terminal GST; dsDNA, one strand shown
# How it was run: as §1
# ERF = biological target: T8, ERF (Homo sapiens, UniProt P50548 1-548); settings: protein: recombinant; tags: N-terminal GST; dsDNA, one strand shown
# T8 sequence: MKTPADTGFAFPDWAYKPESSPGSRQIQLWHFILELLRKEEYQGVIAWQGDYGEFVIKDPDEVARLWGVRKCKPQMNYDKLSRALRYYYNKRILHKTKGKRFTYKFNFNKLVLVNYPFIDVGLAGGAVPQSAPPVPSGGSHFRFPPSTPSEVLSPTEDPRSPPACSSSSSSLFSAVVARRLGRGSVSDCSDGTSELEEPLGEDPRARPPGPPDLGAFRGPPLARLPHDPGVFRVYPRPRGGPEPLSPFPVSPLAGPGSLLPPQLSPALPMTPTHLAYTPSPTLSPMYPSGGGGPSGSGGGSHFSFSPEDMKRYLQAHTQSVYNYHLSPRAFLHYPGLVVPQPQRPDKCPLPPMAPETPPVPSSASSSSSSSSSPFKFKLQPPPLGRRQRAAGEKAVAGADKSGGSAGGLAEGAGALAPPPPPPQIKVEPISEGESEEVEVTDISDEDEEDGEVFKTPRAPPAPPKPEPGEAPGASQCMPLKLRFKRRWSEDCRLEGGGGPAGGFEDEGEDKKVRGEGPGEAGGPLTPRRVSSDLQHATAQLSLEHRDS
# How it was run: as §1
# ETV3L = biological target: T9, ETV3L (Homo sapiens, UniProt Q6ZN32 1-361); settings: protein: recombinant; tags: N-terminal GST; dsDNA, one strand shown
# T9 sequence: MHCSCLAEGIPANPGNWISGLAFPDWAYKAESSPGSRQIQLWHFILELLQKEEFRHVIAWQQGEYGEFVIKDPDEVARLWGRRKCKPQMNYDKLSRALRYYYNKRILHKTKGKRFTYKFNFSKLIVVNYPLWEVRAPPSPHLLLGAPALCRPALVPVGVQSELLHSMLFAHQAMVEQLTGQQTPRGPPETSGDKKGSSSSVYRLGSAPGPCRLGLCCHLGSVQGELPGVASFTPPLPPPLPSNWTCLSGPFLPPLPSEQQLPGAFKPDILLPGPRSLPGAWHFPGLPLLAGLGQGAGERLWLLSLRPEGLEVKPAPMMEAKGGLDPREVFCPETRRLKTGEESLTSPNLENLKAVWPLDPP
# How it was run: as §1
# ETS2 = biological target: T10, ETS2 (Homo sapiens, UniProt P15036 1-469); settings: protein: recombinant; tags: N-terminal GST; dsDNA, one strand shown
# T10 sequence: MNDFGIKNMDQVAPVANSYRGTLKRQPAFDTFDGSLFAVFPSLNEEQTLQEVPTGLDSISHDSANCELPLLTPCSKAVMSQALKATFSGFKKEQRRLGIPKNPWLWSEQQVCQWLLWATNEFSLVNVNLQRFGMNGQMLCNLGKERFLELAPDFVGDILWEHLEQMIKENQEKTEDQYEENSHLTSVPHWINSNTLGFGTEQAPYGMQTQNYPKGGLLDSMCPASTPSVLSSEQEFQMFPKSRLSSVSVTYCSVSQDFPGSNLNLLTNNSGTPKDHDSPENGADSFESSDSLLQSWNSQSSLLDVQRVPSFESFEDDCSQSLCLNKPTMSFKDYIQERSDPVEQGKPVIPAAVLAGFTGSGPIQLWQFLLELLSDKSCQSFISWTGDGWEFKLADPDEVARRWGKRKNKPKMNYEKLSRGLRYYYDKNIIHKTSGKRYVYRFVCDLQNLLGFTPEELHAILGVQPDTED
# How it was run: as §1
# ETV3 = biological target: T11, ETV3 (Homo sapiens, UniProt P41162-2 1-143); settings: protein: recombinant; tags: N-terminal GST; dsDNA, one strand shown
# T11 sequence: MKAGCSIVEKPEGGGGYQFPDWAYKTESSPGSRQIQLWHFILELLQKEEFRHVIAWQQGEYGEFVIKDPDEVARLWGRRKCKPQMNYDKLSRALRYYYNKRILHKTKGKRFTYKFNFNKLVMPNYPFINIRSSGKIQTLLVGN
# How it was run: as §1
# ETV6 = ETV6 (Homo sapiens, UniProt P41212 1-452); settings: protein: recombinant; tags: N-terminal GST; dsDNA, one strand shown
# How it was run: as §1
# Chain of ETV1 (P50549 whole entry): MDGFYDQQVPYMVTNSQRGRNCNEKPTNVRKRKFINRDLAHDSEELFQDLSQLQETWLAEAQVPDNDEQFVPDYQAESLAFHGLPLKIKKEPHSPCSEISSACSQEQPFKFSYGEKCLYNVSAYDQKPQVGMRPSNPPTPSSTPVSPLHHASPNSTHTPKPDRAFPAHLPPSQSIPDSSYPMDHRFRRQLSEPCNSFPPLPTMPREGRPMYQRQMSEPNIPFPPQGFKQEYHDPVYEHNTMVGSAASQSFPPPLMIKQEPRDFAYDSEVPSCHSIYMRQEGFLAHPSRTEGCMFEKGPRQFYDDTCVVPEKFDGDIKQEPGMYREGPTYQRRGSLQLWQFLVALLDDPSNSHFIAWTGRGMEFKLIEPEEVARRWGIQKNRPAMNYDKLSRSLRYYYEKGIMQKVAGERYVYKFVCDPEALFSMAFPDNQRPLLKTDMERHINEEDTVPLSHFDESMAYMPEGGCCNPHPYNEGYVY
# Chain of ETV6 (P41212 whole entry): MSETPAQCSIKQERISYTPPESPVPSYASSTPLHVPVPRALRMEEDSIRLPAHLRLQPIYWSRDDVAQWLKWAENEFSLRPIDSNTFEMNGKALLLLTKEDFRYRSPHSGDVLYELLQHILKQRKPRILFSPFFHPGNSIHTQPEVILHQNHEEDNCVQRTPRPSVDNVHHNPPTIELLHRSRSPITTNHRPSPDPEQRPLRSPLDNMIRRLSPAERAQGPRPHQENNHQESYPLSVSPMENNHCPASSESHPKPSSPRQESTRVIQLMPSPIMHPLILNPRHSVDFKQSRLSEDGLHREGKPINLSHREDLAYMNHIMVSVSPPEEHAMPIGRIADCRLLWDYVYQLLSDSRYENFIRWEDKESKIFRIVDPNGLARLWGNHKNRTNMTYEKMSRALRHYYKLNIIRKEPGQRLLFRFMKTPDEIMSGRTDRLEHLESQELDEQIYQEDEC
# Chain of ELF4 (Q99607 whole entry): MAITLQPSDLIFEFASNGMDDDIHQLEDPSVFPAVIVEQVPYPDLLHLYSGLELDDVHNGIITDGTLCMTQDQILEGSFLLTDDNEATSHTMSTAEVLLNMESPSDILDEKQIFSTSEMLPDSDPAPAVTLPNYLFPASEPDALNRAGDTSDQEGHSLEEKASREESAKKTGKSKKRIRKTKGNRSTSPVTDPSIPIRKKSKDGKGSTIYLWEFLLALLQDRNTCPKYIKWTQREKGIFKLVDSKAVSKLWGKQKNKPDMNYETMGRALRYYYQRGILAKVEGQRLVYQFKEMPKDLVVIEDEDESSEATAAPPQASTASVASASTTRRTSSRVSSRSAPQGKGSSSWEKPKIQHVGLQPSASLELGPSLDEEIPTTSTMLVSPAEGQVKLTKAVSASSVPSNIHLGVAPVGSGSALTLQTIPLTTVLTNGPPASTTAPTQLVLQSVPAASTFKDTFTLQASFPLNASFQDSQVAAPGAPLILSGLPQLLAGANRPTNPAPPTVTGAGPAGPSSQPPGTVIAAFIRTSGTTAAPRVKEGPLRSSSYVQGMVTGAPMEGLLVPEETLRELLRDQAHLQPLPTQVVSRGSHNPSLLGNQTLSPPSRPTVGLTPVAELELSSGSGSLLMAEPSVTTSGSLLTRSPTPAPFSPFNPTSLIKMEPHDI
# Chain of ELF1 (P32519 whole entry): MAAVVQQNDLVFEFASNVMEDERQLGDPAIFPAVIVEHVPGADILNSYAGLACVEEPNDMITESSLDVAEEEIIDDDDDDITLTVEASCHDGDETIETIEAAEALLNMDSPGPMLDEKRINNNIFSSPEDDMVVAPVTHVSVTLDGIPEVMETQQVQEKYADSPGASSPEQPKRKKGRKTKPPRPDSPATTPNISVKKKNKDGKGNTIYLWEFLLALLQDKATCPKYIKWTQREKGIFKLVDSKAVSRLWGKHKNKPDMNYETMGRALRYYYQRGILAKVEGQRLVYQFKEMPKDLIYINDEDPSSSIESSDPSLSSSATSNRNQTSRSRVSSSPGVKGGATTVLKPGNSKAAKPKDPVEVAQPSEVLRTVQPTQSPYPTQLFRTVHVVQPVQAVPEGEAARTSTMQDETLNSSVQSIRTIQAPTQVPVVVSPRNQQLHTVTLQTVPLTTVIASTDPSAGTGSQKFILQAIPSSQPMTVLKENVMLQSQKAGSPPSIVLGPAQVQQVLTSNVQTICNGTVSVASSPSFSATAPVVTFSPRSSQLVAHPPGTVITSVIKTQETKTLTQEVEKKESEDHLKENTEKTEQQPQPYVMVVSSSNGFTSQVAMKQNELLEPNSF
# Chain of SPIB (Q01892 whole entry): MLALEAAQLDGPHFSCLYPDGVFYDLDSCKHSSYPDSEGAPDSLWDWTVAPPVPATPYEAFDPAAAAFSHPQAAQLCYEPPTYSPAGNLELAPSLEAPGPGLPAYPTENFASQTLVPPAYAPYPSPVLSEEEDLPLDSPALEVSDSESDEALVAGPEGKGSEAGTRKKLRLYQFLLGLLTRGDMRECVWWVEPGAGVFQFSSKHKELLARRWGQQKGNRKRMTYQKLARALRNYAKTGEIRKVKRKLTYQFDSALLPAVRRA
# Chain of HSF1 (Q00613 whole entry): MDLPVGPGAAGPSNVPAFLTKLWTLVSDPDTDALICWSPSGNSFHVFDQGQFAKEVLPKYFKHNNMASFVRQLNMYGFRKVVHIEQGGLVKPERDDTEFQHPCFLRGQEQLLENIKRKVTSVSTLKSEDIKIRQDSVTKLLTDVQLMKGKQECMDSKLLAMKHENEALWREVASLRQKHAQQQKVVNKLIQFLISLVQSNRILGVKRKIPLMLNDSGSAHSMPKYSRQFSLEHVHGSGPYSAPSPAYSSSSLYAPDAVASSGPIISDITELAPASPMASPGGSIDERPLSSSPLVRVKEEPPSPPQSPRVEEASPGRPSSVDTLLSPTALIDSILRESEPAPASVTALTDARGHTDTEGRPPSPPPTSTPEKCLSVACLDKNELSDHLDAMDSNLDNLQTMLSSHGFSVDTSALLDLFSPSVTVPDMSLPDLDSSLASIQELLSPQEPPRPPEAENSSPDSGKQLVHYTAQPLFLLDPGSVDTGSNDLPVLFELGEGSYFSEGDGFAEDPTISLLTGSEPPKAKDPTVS
sequence,measurement,setting,value
GATCCA,binding signal,FLI1,"1.01 fold enrichment (6-mer frequency, TF over GST control)"
same,binding signal,ELK1,"1.08 fold enrichment (6-mer frequency, TF over GST control)"
same,binding signal,GABPA,"1.16 fold enrichment (6-mer frequency, TF over GST control)"
same,binding signal,ELF1,"1.04 fold enrichment (6-mer frequency, TF over GST control)"
same,binding signal,EHF,"1.07 fold enrichment (6-mer frequency, TF over GST control)"
same,binding signal,SPIB,"1.08 fold enrichment (6-mer frequency, TF over GST control)"
same,binding signal,ELK3,"1.02 fold enrichment (6-mer frequency, TF over GST control)"
same,binding signal,HSF1,"1.21 fold enrichment (6-mer frequency, TF over GST control)"
same,binding signal,ELF4,"1.05 fold enrichment (6-mer frequency, TF over GST control)"
same,binding signal,ELK4,"1.03 fold enrichment (6-mer frequency, TF over GST control)"
same,binding signal,ELF3,"1.15 fold enrichment (6-mer frequency, TF over GST control)"
same,binding signal,ETV1,"1.07 fold enrichment (6-mer frequency, TF over GST control)"
same,binding signal,ERF,"1.03 fold enrichment (6-mer frequency, TF over GST control)"
same,binding signal,ETV3L,"1.06 fold enrichment (6-mer frequency, TF over GST control)"
same,binding signal,ETS2,"1.09 fold enrichment (6-mer frequency, TF over GST control)"
same,binding signal,ETV3,"1.05 fold enrichment (6-mer frequency, TF over GST control)"
same,binding signal,ETV6,"1.05 fold enrichment (6-mer frequency, TF over GST control)"
